Screens as filed in PubChem.
Many of the other results were omitted from the sample, so hits are more common in it than they were.
TSHR ag – activates the human thyroid stimulating hormone receptor. P16473. HEK293-CNG-TSHR cells (CNG channel as cAMP sensor), membrane potential dye, cAMP. Potency, µM (series often up to 57.1 µM), for the others: at the top dose activation, actives largely listed as activators. actives 0.48% (n = 73,000). AID 926; active = well fitted activation curve with a large enough effect in the main read-out, with a control signal flat, not every such curve was filed as active; inconclusive = small, poorly fitted or top-dose-only effect, or a change in a side signal; inactive = no such curve, though single readings can be large or run the other way; % of control where 0% means no effect;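 also: the control signal comes from parental cells without the receptor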
Target sequence (P16473 whole entry, looked up): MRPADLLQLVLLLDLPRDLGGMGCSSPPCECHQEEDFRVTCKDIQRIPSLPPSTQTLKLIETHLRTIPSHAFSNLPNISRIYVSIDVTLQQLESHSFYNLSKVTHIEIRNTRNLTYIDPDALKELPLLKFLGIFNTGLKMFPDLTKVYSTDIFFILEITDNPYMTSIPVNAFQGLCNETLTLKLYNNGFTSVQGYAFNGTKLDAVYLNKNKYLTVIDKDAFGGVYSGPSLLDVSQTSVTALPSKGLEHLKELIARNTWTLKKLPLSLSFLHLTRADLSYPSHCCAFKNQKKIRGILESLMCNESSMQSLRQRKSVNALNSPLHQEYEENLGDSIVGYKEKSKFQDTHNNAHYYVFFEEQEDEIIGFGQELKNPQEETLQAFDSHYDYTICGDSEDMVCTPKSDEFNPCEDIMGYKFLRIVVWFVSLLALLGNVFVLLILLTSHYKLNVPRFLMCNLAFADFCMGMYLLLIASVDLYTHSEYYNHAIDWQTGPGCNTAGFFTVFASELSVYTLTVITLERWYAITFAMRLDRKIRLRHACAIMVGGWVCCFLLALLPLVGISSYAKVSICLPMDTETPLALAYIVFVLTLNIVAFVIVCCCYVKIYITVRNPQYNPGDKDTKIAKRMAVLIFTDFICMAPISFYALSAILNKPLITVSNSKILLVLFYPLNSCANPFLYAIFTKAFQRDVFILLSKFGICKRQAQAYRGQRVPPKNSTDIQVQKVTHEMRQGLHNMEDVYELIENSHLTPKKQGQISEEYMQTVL
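HEK 293 cells stably expressing TSHR and a modified CNG channel, with CNG-only parental cells as counterscreen, were preloaded 60 min at room temperature with membrane potential dye containing 100 uM RO 20-1724. Compound exposure was 30 min, and depolarization was read as fluorescence at 590 nm.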
HEK293 cAMP ctrl – raises cAMP in parental HEK293 cells, TSHR agonist counter-screen; parental HEK293 CNG cAMP sensor, membrane potential fluorescence; Potency, µM (doses to about 57.1 µM), for the others: at the top dose activation, most hits filed as activators; actives 2.5% (n = 73,000); also: % of control where 0% means no effect; nearly all actives have a fitted effect of over 55% in size
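Parental HEK 293 cells stably expressing a modified CNG channel (no TSHR) report cAMP rise as membrane depolarization. Membrane potential dye with 100 uM RO 20-1724 was loaded for 60 min at room temperature, then compound added for 30 min; fluorescence read at 590 nm.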
Imprint erasure – inducers of genomic imprint erasure in mouse ES cells; mouse ES Peg3-LacZ reporter, beta-gal luminescence, 40 h; Potency, µM (top dose mostly 60.7 µM), inactives show at the top dose activity change, positive = activation, hits mostly activators; actives 0.02% (n = 110,000); AID 1948
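Gelatin-coated wells received 300 freshly trypsinized female ES cells with a Peg3LacZ-Neo reporter on the maternal allele, then incubated 40 hours at 37C. BetaGlo was added for 5 minutes at room temperature before a single luminescence read.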
Active calls of the source: *; u = inconclusive; x = no result given; [ ] = dose if it differs, or a comment. Unless noted, calls follow the shape of the dose curve; as a rule, active = well fitted activation curve with a large enough effect; inconclusive = small, poorly fitted or top-dose-only effect; inactive = no such curve, though single readings can be large or run the other way. Potency is read from the fitted curve at half-maximal effect.

SMILES	TSHR ag	HEK293 cAMP ctrl	Imprint erasure
Cc1ccc(OCC(=O)Nc2ccccc2C(=O)OCc2cc(=O)n3nc(C4CC4)sc3n2)cc1	x	x	-15%[10.9 µM]
COc1ccc(-c2nnc(SCC(=O)N(Cc3ccccc3)C(C)(C)C)o2)cc1OC	u	32µM*	x
O=C(Nc1ccc(C(=O)N2CCN(c3ccccc3F)CC2)cc1)c1nsc2ccccc12	x	x	16%[10.9 µM]
CC(C)CNC(=O)CN(C1CCCCC1)S(=O)(=O)c1ccccc1	32µM*	29%	-12%
COc1ccccc1CN(Cc1cc2cc(C)ccc2[nH]c1=O)Cc1nnnn1Cc1ccco1	u	20µM*	-6%
CCOC(=O)c1ccccc1NC(=O)CSc1ncc(C(=O)OCC)c(N)n1	u	20µM*	x
Cc1ccc2scc(N3CCCCC3)c(=O)c2c1	x	x	-7%[10.9 µM]
CCCn1c(SCC(=O)Nc2nnc(CC)s2)nc2c1c(=O)n(C)c(=O)n2C	4%	8%	-8%
Cc1c(Cl)cccc1NC(=O)C(C)n1c(=O)cc(C)c2c(C)nn(-c3ccccc3)c21 (centres undefined)	x	x	-10%[10.9 µM]
CC(c1ccco1)N(C(=O)COc1ccc(Cl)cc1Cl)c1ccccn1 (centres undefined)	u	25µM*	-13%
CC(C)(C)C1CCc2c(sc(NC(=O)c3ccncc3)c2C(=O)Nc2ccccc2Cl)C1 (centres undefined)	x	x	-11%[10.9 µM]
COC(=O)[C@@]1(Cc2ccccc2)[C@H]2c3cc(C(=O)N4CCCC4)n(Cc4ccc(C(F)(F)F)nc4)c3C[C@H]2CN1C(=O)c1ccccc1	u	1.6µM*	-17%
CCOc1ccc(N(CC(=O)Nc2ccc(F)c(F)c2)S(=O)(=O)c2c(C)noc2C)cc1	17%	0%	-20%
N#Cc1cc2cc3c(cc2nc1SCC(=O)OC1CCCCC1)OCO3	u	16µM*	1%
CCc1ccc(NC(=O)CN(c2ccc(C)cc2)S(=O)(=O)c2c(C)nn(C)c2C)cc1	x	x	-5%[10.9 µM]
COc1ccc(CC(N)C(=O)N[C@H]2[C@@H](O)[C@H](n3cnc4c(N(C)C)ncnc43)O[C@@H]2CO)cc1 (some centres undefined)	x	x	-34%
CC/C=C\CC[C@H](OC(=O)c1ccc(Br)cc1)C1=CCCCC1=O	15%[11.4 µM]	16%[11.4 µM]	x
CC(=O)N(C(C)=O)c1ncc2c([nH]c3ccccc32)c1C#N	u	25µM*	7%
Cc1ccccc1-n1nc(-c2ccc(N)cc2)cc1N	-11%	-11%	x
COc1ccc(-c2cn3c(n2)sc2cc(C(=O)NCCC4=CCCCC4)ccc23)cc1	x	x	27%[10.9 µM]
CC(C)c1cccc2nc3c(c([Si](C)(C)C(C)(C)C)c12)Cn1c-3cccc1=O	14%	19%	-1%
COc1ccc(S(=O)(=O)Nc2ccc3c(c2)OCO3)cc1OC	14%	5%	-15%
O=C1CCCCC1Sc1nnc(Cc2cccs2)n1CCc1ccccc1 (centres undefined)	u	10µM*	-11%
COc1ccc(CNC(=O)Cn2c(=O)oc3cc(S(=O)(=O)NCc4ccccc4)ccc32)cc1	x	x	-18%[10.9 µM]
Cc1ccc(OCC(O)Cn2c(=N)n(CCN3CCCCC3)c3ccccc32)cc1 (centres undefined)	u	u	-23%
SMILES	TSHR ag	HEK293 cAMP ctrl	Imprint erasure
CCOc1ccc(NC(=O)CN(c2ccc(CC)cc2)S(=O)(=O)c2c(C)noc2C)cc1	x	x	13%[10.9 µM]
CC(C)c1cccc2c([Si](C)(C)C)c3c(nc12)-c1cccc(=O)n1C3	u	25µM*	-27%
O=C(O)c1cc2c(cc1S(=O)(=O)O)[C@H]1[C@@H](C3[C@H]2[C@@]2(Cl)C(Cl)=C(Cl)C3(Cl)C2(Cl)Cl)[C@]2(Cl)C(Cl)=C(Cl)C1(Cl)C2(Cl)Cl (some centres undefined)	x	x	3%[10.9 µM]
Cc1cccc(N2CCN(C(=O)c3cnn(-c4ccccc4Cl)c3C3CCN(C(=O)OC(C)(C)C)CC3)CC2C)c1 (centres undefined)	x	x	-5%[10.9 µM]
O=C(NCCc1ccccc1Cl)c1sc2ncccc2c1-n1cccc1	x	x	-14%[10.9 µM]
CN(C)c1ccc(-c2ccc3ncnc(N(C)Cc4ccco4)c3c2)cc1	u	u	-25%
O=c1n(Cc2ccccc2Cl)c2sc3c(c2c2ncnn12)CCCC3	20µM*	28%	-16%
O=C(NCc1nc2cccnc2n1Cc1ccc(F)cc1)c1ccccc1C(F)(F)F	x	x	15%[10.9 µM]
COc1ccc(-n2c(Cc3cccn3C)nnc2SCC(=O)Nc2ccccc2C)cc1	11%	5%	-16%
COc1ccc(N2CCN(C(=O)CCn3c(=O)c4cccn4c4cccnc43)CC2)cc1	x	x	-7%[10.9 µM]
CCOc1ccc(Br)cc1/C=N/O	u	4µM*	3%
Cc1sc2ncnc(N3CCCCC3C)c2c1C (centres undefined)	u	25µM*	-15%
COc1ccc(CCN2C(=O)N(c3cccc(C)c3)C(=O)C2CC(=O)Nc2ccccc2)cc1OC (centres undefined)	x	x	-8%[10.9 µM]
CCc1ccc(N(CC)C(=O)Cn2c(=O)oc3ccccc32)cc1	x	x	-10%[10.9 µM]
COc1ccc(CNc2cc(-c3ccccc3C)ncn2)c(OC)c1	u	16µM*	-18%
O=C(CSc1nnnn1-c1ccccc1)N1CCc2ccccc2C1	u	16µM*	-18%
O=C(CCC1N=C2c3ccccc3N=C(SCc3ccc(Cl)cc3)N2C1=O)NC1CCCCC1 (centres undefined)	x	x	-9%[10.9 µM]
CC(C)CC(c1nnnn1CC1CCCO1)N1CCN(c2cccc(Cl)c2)CC1 (centres undefined)	u	13µM*	-12%
CC1CCCCN1c1nc(-c2ccncc2)nc2ccccc12 (centres undefined)	u	25µM*	-17%
CCNc1nc(NC(C)C)nc(N(C#N)Cc2ccccc2)n1	24%	19%	-26%
CCN(CC)COC(=S)S	-6%[11.4 µM]	2%[11.4 µM]	-35%[10.9 µM]
c1cn(-c2ncnc3ccc(-c4ccoc4)cc23)cn1	1%	-2%	-34%
CCOC(=O)C1CCC(CN(Cc2ccc(Cl)cc2)S(=O)(=O)c2cccc(Cl)c2C)CC1 (centres undefined)	x	x	-16%[10.9 µM]
O=C1c2ccccc2N2C(=O)c3ccccc3C2N1Cc1ccco1 (centres undefined)	u	25µM*	-17%
NC(=O)CN1CCN(C(=O)NC2CCCCC2)CC1	u	25µM*	-9%
SMILES	TSHR ag	HEK293 cAMP ctrl	Imprint erasure
CN(C)C1CCN(C(=O)c2ccc(-n3c(=O)c(=O)[nH]c4ccccc43)cc2)C1 (centres undefined)	-5%	-11%	x
Cc1cccc(NC(=O)c2sc(-n3nc(C)c(CCC(C)C)c3C)nc2C)c1C	x	x	-7%[10.9 µM]
Cc1ccc(-c2noc(CSc3nnc(C)n3-c3ccc(C)cc3)n2)cc1	x	x	-3%[10.9 µM]
COC(=O)c1ccc(CSc2nnc(SCc3ccc(C(=O)OC)o3)s2)o1	u	u	-20%
O=C(CCn1nc(-c2ccccc2)c2ccccc2c1=O)N1CCN(c2ccccc2)CC1	u	25µM*	-14%
CCOC(=O)Cn1nnnc1C(CC)N(Cc1cc2ccc(C)cc2[nH]c1=O)C1CCCC1 (centres undefined)	u	16µM*	-8%
Cc1csc(SCC(=O)c2cc(C)n(Cc3cccs3)c2C)n1	u	16µM*	-34%
O=C(Oc1ccccc1)N1CCC2(CC1)CN(c1ncccn1)C2	1%	-2%	x
Oc1c(Br)cc(Br)cc1CN(Cc1cc(Br)cc(Br)c1O)C1CCCCC1	-2%[11.4 µM]	6%[11.4 µM]	-2%[10.9 µM]
O=c1c2c3c(sc2n(Cc2ccccc2F)c(=O)n1-c1ccc(Cl)cc1)CCCC3	x	x	4%[10.9 µM]
